{"source": "the antibiotic and cytotoxicity screens of Wong et al. (2023)", "note": "The campaign covered roughly 39,000 compounds. About 500 (1.3%) were called active. The sample holds actives, similar compounds and a random draw of the others, so the mix is not that of the screen.", "data": [{"tested_on": "S. aureus RN4220", "experiment": "growth inhibition call (relative growth <= 0.2)", "conditions": "50 µM", "values": [{"compound": "CN1CC2(CCN(C(=O)[C@H]3CCC(=O)N3)CC2)COc2ccccc2S1(=O)=O", "growth inhibition call": "inactive"}, {"compound": "C=CCNC(=O)[C@@H]1[C@H]2C(=O)O[C@H](c3ccccc3)[C@H](c3ccccc3)N2[C@H](c2ccc(O)cc2)[C@@]12C(=O)Nc1ccc(C#CC3=CCCCC3)cc12", "growth inhibition call": "inactive"}, {"compound": "COc1cc(N2CCC(N3CCN(C)CC3)CC2)ccc1Nc1ncc(Cl)c(Nc2ccccc2S(=O)(=O)C(C)C)n1", "growth inhibition call": "inactive"}, {"compound": "Cc1ccc(S(=O)(=O)N(C)C[C@@H]2Oc3ccc(NS(=O)(=O)c4ccc(F)cc4)cc3CC(=O)N([C@H](C)CO)C[C@@H]2C)cc1", "growth inhibition call": "inactive"}, {"compound": "C[C@H](CO)N1C[C@H](C)[C@H](CN(C)Cc2ccc(C(=O)O)cc2)OCc2ccccc2-c2c(n(C)c3ccccc23)C1=O", "growth inhibition call": "active"}, {"compound": "O=C(c1ccccc1F)N1CCNCC1", "growth inhibition call": "inactive"}, {"compound": "COc1cccc2c1C(=O)c1c(O)c3c(c(O)c1C2=O)C[C@](O)(C(=O)CO)C[C@H]3O[C@H]1C[C@@H](N)[C@@H](O)[C@@H](C)O1", "growth inhibition call": "active"}, {"compound": "COc1ccc(S(=O)(=O)N2C[C@@H](O)COC[C@H]3O[C@@H](CC(=O)N[C@H]4CCN(Cc5ccccc5)C4)CC[C@@H]32)cc1", "growth inhibition call": "inactive"}, {"compound": "CC=Cc1ccc2n(c1=O)C[C@@H]1[C@@H](CO)[C@H](C(=O)NC3CCC3)N(S(C)(=O)=O)[C@H]21", "growth inhibition call": "inactive"}, {"compound": "C[C@H]1CCCCO[C@@H](CN(C)C(=O)Cc2ccccc2)[C@@H](C)CN([C@@H](C)CO)C(=O)c2cc(NS(=O)(=O)c3ccc(F)cc3)ccc2O1", "growth inhibition call": "inactive"}, {"compound": "O=C(O)CCC(=O)N1CC(=O)Nc2ccccc21", "growth inhibition call": "inactive"}, {"compound": "CCN(CC)C(C)CN1c2ccccc2Sc2ccccc21.Cl", "note": "(stereo not drawn)", "growth inhibition call": "inactive"}, {"compound": "CO[C@H]1O[C@H](COC(=O)NCCCCCC(=O)NO)[C@@H](OC(=O)Nc2ccccc2)[C@@H]2OC(=O)[C@H](Cc3cccc(Br)c3)C/C=C/C[C@@H](Cc3cccc(Br)c3)C(=O)O[C@@H]12", "growth inhibition call": "inactive"}, {"compound": "CC(NCCCc1cccc(C(F)(F)F)c1)c1cccc2ccccc12.Cl", "note": "(stereo not drawn)", "growth inhibition call": "active"}, {"compound": "O=C(N[C@H](c1ccc(F)cc1)c1ccc2ccccc2n1)C1CCN(CCOc2ccc(Cl)cc2)CC1", "growth inhibition call": "active"}, {"compound": "C[C@@H]1CN([C@H](C)CO)C(=O)c2cccc(NC(=O)CCCCCC(=O)Nc3ccccc3N)c2O[C@@H]1CN(C)Cc1ccc(-c2ccccc2)cc1", "growth inhibition call": "inactive"}, {"compound": "Cc1ccccc1S(=O)(=O)N1[C@@H]2Cn3c(cccc3=O)[C@H]1[C@@H](C(=O)N1CCOCC1)[C@@H]2CO", "growth inhibition call": "inactive"}, {"compound": "COCCOC(=O)N1C(=O)[C@@]2(c3cc(C#CCC(C(=O)OC)C(=O)OC)ccc31)[C@H](C(=O)N1CCCCCCC1)[C@H]1C(=O)O[C@H](c3ccccc3)[C@H](c3ccccc3)N1[C@@H]2c1ccc(O)cc1", "growth inhibition call": "active"}, {"compound": "COc1ccc(S(=O)(=O)Nc2ccc3c(c2)CC(=O)N([C@@H](C)CO)C[C@@H](C)[C@@H](CN(C)S(=O)(=O)c2cn(C)cn2)O3)cc1", "growth inhibition call": "inactive"}, {"compound": "C[C@@H]1CCCCO[C@H](CN(C)C(=O)CCC(F)(F)F)[C@H](C)CN([C@H](C)CO)C(=O)c2cc(NS(=O)(=O)c3cccs3)ccc2O1", "growth inhibition call": "inactive"}, {"compound": "C[C@H]1CNC(=CC(=O)c2ccccc2)C(=O)N1", "growth inhibition call": "inactive"}, {"compound": "C[C@H](CO)N1C[C@H](C)[C@H](CN(C)C)Oc2ccc(NS(C)(=O)=O)cc2CC1=O", "growth inhibition call": "inactive"}, {"compound": "CC(O)C1C(=O)N2C(C(=O)O)=C(SC3CNC(C(=O)N(C)C)C3)C(C)C12", "note": "(stereo not drawn)", "growth inhibition call": "active"}, {"compound": "C[C@H](CO)N1C[C@H](C)[C@@H](CN(C)Cc2ccc(-c3ccccc3)cc2)Oc2c(NC(=O)c3ccncc3)cccc2C1=O", "growth inhibition call": "inactive"}, {"compound": "O=C(/C=c1/nc2c([nH]c1=O)=NON2)c1ccccc1", "growth inhibition call": "active"}, {"compound": "CO[C@@H]1CN(C)C(=O)c2cc(NS(C)(=O)=O)ccc2OC[C@@H](C)N(C(=O)C2CCCCC2)C[C@@H]1C", "growth inhibition call": "inactive"}, {"compound": "NNC(=O)c1nc(-c2ccccc2)no1", "growth inhibition call": "inactive"}, {"compound": "CO[C@H]1C[C@@H](O[C@@H]2/C(C)=C/C[C@@H]3C[C@@H](C[C@]4(CC[C@H](C)[C@@H](C5CCCCC5)O4)O3)OC(=O)[C@@H]3C=C(C)/C(=N/O)[C@H]4OC/C(=C\\C=C\\[C@@H]2C)[C@]43O)O[C@@H](C)[C@@H]1O", "growth inhibition call": "inactive"}, {"compound": "NC(=O)NN=Cc1ccc([N+](=O)[O-])o1", "growth inhibition call": "active"}, {"compound": "COCC(=O)N(C)C[C@H]1Oc2cc(C#Cc3cccnc3)ccc2S(=O)(=O)N([C@@H](C)CO)C[C@@H]1C", "growth inhibition call": "inactive"}, {"compound": "CCCCc1oc2ccc(NS(C)(=O)=O)cc2c1C(=O)c1ccc(OCCCN(CCCC)CCCC)cc1.Cl", "growth inhibition call": "inactive"}, {"compound": "CC(C)NC(=O)Nc1ccc2c(c1)CC(=O)N([C@H](C)CO)C[C@@H](C)[C@@H](CN(C)Cc1ccc(Oc3ccccc3)cc1)O2", "growth inhibition call": "inactive"}, {"compound": "COC(=O)c1ccc2c(c1)no[n+]2[O-]", "growth inhibition call": "inactive"}, {"compound": "C[C@@H]1CCCCO[C@H](CN(C)C(=O)Nc2ccc3c(c2)OCO3)[C@@H](C)CN([C@H](C)CO)C(=O)c2cc(NC(=O)Nc3ccccc3)ccc2O1", "growth inhibition call": "inactive"}, {"compound": "O=C(C[C@H]1CC[C@H]2[C@@H](COC[C@H](O)CN2C(=O)Nc2cccc(Cl)c2)O1)NCc1ccccc1F", "growth inhibition call": "inactive"}, {"compound": "Cc1ccc2sc(N(CCCN(C)C)C(=O)c3ccc(S(=O)(=O)N(C)C4CCCCC4)cc3)nc2c1C", "growth inhibition call": "active"}, {"compound": "COc1ccccc1S(=O)(=O)N(C)C[C@@H]1OCc2cnnn2CCCC(=O)N([C@H](C)CO)C[C@@H]1C", "growth inhibition call": "inactive"}, {"compound": "C[C@@H]1CCCCO[C@@H](CN(C)Cc2ccc(Cl)c(Cl)c2)[C@@H](C)CN([C@H](C)CO)C(=O)c2cc(NC(=O)C3CCCCC3)ccc2O1", "growth inhibition call": "inactive"}, {"compound": "C[C@@H]1CN([C@H](C)CO)C(=O)c2cccc(NC(=O)C3CCCCC3)c2O[C@H]1CN(C)C(=O)Nc1ccc(C(F)(F)F)cc1", "growth inhibition call": "inactive"}, {"compound": "Cc1ccc(S(=O)(=O)N(C)C[C@@H]2Oc3ccc(NC(=O)Nc4cccc5ccccc45)cc3C(=O)N([C@@H](C)CO)C[C@H]2C)cc1", "growth inhibition call": "inactive"}, {"compound": "C=CC[C@@H](CC(=O)NCCO)C(=O)NC[C@H](OC(=O)[C@@H](CC=C)CC(=O)OC(C)(C)C)c1ccccc1", "growth inhibition call": "inactive"}, {"compound": "C#CC[C@H](c1nc2cc(Cl)ccc2c(=O)n1Nc1ccccc1)N(CCCN)C(=O)c1cccc(Cl)c1F", "growth inhibition call": "active"}, {"compound": "COc1ccc(cc1)CN1CC[C@]2(CC1)CN([C@H](CO)c1[nH]c3cc(ccc3c12)OC)C(=O)Nc1ccc(cc1)F", "growth inhibition call": "inactive"}, {"compound": "C[C@@H]1CN([C@H](C)CO)C(=O)c2cc(NC(=O)Nc3ccc(C(F)(F)F)cc3)ccc2O[C@@H](C)CCCCO[C@@H]1CN(C)S(=O)(=O)c1cn(C)cn1", "growth inhibition call": "inactive"}, {"compound": "Cc1ccc(S(=O)(=O)Nc2ccc3c(c2)C(=O)N([C@@H](C)CO)C[C@H](C)[C@@H](CN(C)CC2CCCCC2)OCCCC[C@H](C)O3)cc1", "growth inhibition call": "inactive"}, {"compound": "CC(C)NC(=O)N(C)C[C@@H]1Oc2ccc(NC(=O)C3CCCCC3)cc2C(=O)N([C@@H](C)CO)C[C@@H]1C", "growth inhibition call": "inactive"}, {"compound": "CC1(C)SC2C(NC(=O)Cc3ccccc3)C(=O)N2C1C(=O)[O-].[K+]", "note": "(stereo not drawn)", "growth inhibition call": "active"}, {"compound": "COc1ccc(S(=O)(=O)N[C@H]2CC[C@H](CCNC(=O)CN3CCOCC3)O[C@@H]2CO)cc1", "growth inhibition call": "inactive"}, {"compound": "NNCCc1ccccc1", "growth inhibition call": "active"}, {"compound": "NC(=O)N1C(=O)[C@H]2[C@H](C1=O)[C@H]1C=C(c3ccc(CO)cc3)[C@@H]2[C@@H](C2CC2)N1Cc1cc2c(cc1Br)OCO2", "growth inhibition call": "inactive"}, {"compound": "C[C@H](CO)N1C[C@H](C)[C@@H](CN(C)C(=O)CN(C)C)Oc2cc(C#Cc3ccccc3)ccc2S1(=O)=O", "growth inhibition call": "inactive"}, {"compound": "Cc1cncc2cccc(S(=O)(=O)N[C@H]3CN[C@@H](COC(=O)NCCOCCOCCN)C3)c12", "growth inhibition call": "inactive"}, {"compound": "COc1ccc(S(=O)(=O)N(C)C[C@@H]2Oc3c(NS(=O)(=O)c4ccc(C)cc4)cccc3C(=O)N([C@H](C)CO)C[C@@H]2C)cc1", "growth inhibition call": "inactive"}, {"compound": "O=C(C[C@@H]1CC[C@@H]2[C@H](COC[C@@H](O)CN2C(=O)c2ccncc2)O1)NCc1ccc(-c2ccccc2)cc1", "growth inhibition call": "inactive"}, {"compound": "COC(=O)c1cn(CCNC(=O)[C@@H](NS(=O)(=O)c2ccc(C)cc2)C(C)C)nn1", "growth inhibition call": "inactive"}, {"compound": "COc1ccc(S(=O)(=O)Nc2ccc3c(c2)C(=O)N([C@@H](C)CO)C[C@@H](C)[C@H](CN(C)C(=O)Nc2ccc4c(c2)OCO4)OCCCC[C@@H](C)O3)cc1", "growth inhibition call": "inactive"}, {"compound": "CC1(C)S[C@H]2[C@@H](NC(=O)[C@@H](N)c3ccccc3)C(=O)N2[C@@H]1C(=O)O", "growth inhibition call": "inactive"}, {"compound": "O=C(C[C@H]1CC[C@H]2[C@@H](COC[C@H](O)CN2C(=O)Nc2cc(Cl)cc(Cl)c2)O1)N1CCOCC1", "growth inhibition call": "inactive"}, {"compound": "C[C@H](CO)N1C[C@H](C)[C@H](CN(C)Cc2cccc(F)c2)Oc2cc(C#CC3CC3)ccc2S1(=O)=O", "growth inhibition call": "inactive"}, {"compound": "COc1ccc2c3c([nH]c2c1)[C@H](CO)N(Cc1ccc(cc1)Cl)C[C@]13CCN(CC1)Cc1ccccc1", "growth inhibition call": "inactive"}, {"compound": "C[C@@H]1CN([C@@H](C)CO)C(=O)c2cccc(NC(=O)Nc3ccc4c(c3)OCO4)c2O[C@@H]1CN(C)S(C)(=O)=O", "growth inhibition call": "inactive"}, {"compound": "C[C@H](CO)N1C[C@H](C)[C@H](CN(C)Cc2ccc3c(c2)OCO3)OCCCC[C@H](C)Oc2ccc(NC(=O)CCC(F)(F)F)cc2C1=O", "growth inhibition call": "inactive"}, {"compound": "O=C(C[C@H]1CC[C@@H]2[C@H](COC[C@@H](O)CN2C(=O)Nc2ccc(Cl)c(Cl)c2)O1)NCc1ccncc1", "growth inhibition call": "active"}, {"compound": "C[C@@H]1CCCCO[C@H](CN(C)C(=O)Cc2ccccc2)[C@@H](C)CN([C@@H](C)CO)C(=O)c2cc(NC(=O)C3CCCCC3)ccc2O1", "growth inhibition call": "inactive"}, {"compound": "C[C@@H]1CCCCO[C@@H](CN(C)C(=O)c2ccccc2)[C@@H](C)CN([C@H](C)CO)C(=O)c2cc(NC(=O)CCCCCC(=O)Nc3ccccc3N)ccc2O1", "growth inhibition call": "inactive"}, {"compound": "Cc1sc(Nc2ccccc2)nc1-c1ccc(Cl)cc1", "growth inhibition call": "inactive"}]}]}
